Molecules are shown by their SMILES. Calls of active or inactive are those of the source.

Experiment [1] has as its target Albumin (Bos taurus) (UniProt P02769). The experiment in a line: bovine serum albumin binders on microarray, profiling panel, artefact control for SMM control protein annotation, biochemical, small-molecule microarray, Alexa647 label, 635/667 nm fluorescence (AID 1118).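 Note: score merges 667 nm emission intensity and signal-to-noise per printed compound spot.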 As to conditions: BSA-A647 binding, fluorescence 635 nm, higher = more signal.
A short description of experiment [2]: small-molecule microarray binders of probe aXIP, primary screen, biochemical, NeuroSMM set, 635/667 nm fluorescence (AID 1119).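 Note: probe is the protein aXip251-270 applied at 1 µg/mL to compound-printed slides; binding of probe to printed compounds measured as 667 nm fluorescence plus signal to noise.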 As to conditions: higher = more signal, called active from +8 up or from −8 down.
Experiment [3] in a line: small-molecule binders of probe aNOTCH3, primary screen, biochemical, small-molecule microarray, 635/667 nm fluorescence (AID 1120).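 Note: probe is a biotin-tagged antibody raised against NOTCH3 rather than NOTCH3 protein; score merges spot fluorescence near 667 nm with spot signal to noise.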 As to conditions: higher = more signal.
Experiment [4] in a line: small-molecule binders of probe aNOTCH2, primary screen, biochemical, small-molecule microarray, 635/667 nm fluorescence (AID 1121).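 Note: score merges feature fluorescence read at 667 nm with its signal to noise.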 As to conditions: higher = more signal.
For experiment [5], the target named is Carbonic anhydrase 2 (Homo sapiens) (UniProt P00918). The experiment in a line: CAII small-molecule binders, profiling panel, biochemical, small-molecule microarray, Alexa647-labelled CAII (AID 1122). As to conditions: CAII-A647 binding fluorescence, higher = more signal.
Experiment [6] can be described thus: COS7 lysate on small-molecule microarray, probe aHis, 635 nm (AID 1123).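 Note: z-score combines 667nm fluorescence intensity with signal-to-noise per printed compound spot.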 To be noted: COS7 cell lysate, fluorescence, higher = more signal.
Experiment [7] is described as follows: compound binding in COS7 lysate, probe aLAP1, primary screen, cell lysate, small-molecule microarray (AID 1124).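 Note: lysate comes from COS7 cells expressing LAP1 and is applied at 0.3 µg/mL; score merges spot fluorescence near 667 nm with signal-to-noise over triplicate slides.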 As to conditions: probe aLAP1, fluorescence, higher = more signal.
The subject of experiment [8] is Sam68 (KHDRBS1). Nature of the experiment: Sam68 small-molecule binders, primary screen, biochemical, small-molecule microarray, 635 nm fluorescence (AID 1125).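 Note: score merges 667 nm channel intensity with signal to noise over triplicate slides.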 To be noted: small-molecule microarray binding, higher = more signal.
Experiment [9] deals with Chordin-like protein 2 (CHRDL2). The experiment in a line: CHRDL2 small-molecule binders, primary screen, biochemical, small-molecule microarray, 635 nm fluorescence (AID 1126).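 Note: printed compound slides probed with Chrdl2 protein at 4 µg/mL for 1 h at 4 C; score merges 667 nm emission intensity with signal to noise over three replicate slides.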 To be noted: small-molecule microarray binding, fluorescence 635 nm; higher = more signal.
Experiment [10] concerns the target Concanavalin-A (Canavalia ensiformis) (UniProt P02866). The experiment in a line: ConA small-molecule binders, primary screen, artefact control for SMM control protein annotation, biochemical, small-molecule microarray, Alexa647 label, 635 nm (AID 1127).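 Note: z combines 667 nm emission intensity with signal-to-noise across three replicate slides.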 To be noted: ConA-A647 binding fluorescence, higher = more signal.

Chain of Albumin (Bos taurus) (P02769 whole entry, looked up): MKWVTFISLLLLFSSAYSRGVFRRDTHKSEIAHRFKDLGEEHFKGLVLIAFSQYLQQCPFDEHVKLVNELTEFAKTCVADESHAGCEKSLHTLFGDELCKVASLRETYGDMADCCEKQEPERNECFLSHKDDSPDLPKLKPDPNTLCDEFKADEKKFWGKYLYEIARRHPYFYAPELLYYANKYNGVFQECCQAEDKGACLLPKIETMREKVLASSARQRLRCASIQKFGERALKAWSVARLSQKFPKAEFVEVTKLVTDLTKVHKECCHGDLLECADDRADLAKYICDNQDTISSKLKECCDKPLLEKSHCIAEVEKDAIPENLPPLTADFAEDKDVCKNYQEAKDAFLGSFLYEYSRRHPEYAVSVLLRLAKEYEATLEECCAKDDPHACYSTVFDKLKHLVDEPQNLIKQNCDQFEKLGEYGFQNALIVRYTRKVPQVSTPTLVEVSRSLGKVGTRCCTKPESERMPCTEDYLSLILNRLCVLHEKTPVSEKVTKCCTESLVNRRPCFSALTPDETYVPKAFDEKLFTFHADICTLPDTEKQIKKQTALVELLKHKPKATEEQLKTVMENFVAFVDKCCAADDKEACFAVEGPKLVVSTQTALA
Chain of Concanavalin-A (Canavalia ensiformis) (P02866 whole entry, looked up): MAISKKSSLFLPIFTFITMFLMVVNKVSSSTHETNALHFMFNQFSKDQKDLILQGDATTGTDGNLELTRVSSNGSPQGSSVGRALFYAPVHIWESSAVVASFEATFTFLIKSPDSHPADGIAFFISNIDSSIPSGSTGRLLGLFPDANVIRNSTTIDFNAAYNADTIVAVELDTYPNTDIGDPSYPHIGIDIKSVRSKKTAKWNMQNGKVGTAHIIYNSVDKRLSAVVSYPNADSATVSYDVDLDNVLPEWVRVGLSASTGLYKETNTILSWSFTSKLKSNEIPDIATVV

With `C=C(CCCC)C(=O)CC[C@H](OC(C)=O)c1cccc(OCCO)c1`, the composite z-score is -1.33 in experiment [1]; -0.224 in experiment [3]; -0.205 in experiment [4]; -0.361 in experiment [5]; -0.0995 in [6]; -0.186 in [7]. In addition, the composite z-score was -0.11 in experiment [8], -1.14 in [9] and -0.502 in experiment [10]. Moreover, the composite Z-score in [2] is -0.126 (inactive).
For `CN1C(=O)C2C=CC(C(O)c3cccs3)N(Nc3ccccc3)C2C1=O` (stereo not given), the composite z-score in experiment [1] was 0.95; in experiment [3], 0.0873; in experiment [4] it was -0.0856; in experiment [5], 0.831; in [6], 1.87; in experiment [7], -0.0235. In addition, the composite z-score in experiment [8] amounted to 0.186; in [9] it was 0.0907; in experiment [10], 0.442. The composite Z-score in experiment [2] was -0.227 (inactive).
For `CCOC(=O)C[C@H]1[C@H](OC(=O)Cc2ccc3c(c2)OCO3)[C@@H](NC(=O)c2ccc3ccccc3c2)c2cc(OCCCO)ccc2N1C(=O)c1ccccc1`, the composite z-score in [1] was 0.601; in experiment [3] it was -0.0077; in experiment [4] it was -0.14; in [5], 0.32; in [6], 1.04; in [7], 0.186. Further, the composite z-score amounted to 1.09 in [8], 0.308 in experiment [9] and 0.541 in experiment [10]. In [2], the composite Z-score is -0.0185 (inactive).
On to `C=CCNC(=O)[C@H]1[C@@H]2C(=O)O[C@@H](c3ccccc3)[C@@H](c3ccccc3)N2[C@@H](c2ccc(OCCO)cc2)[C@]12C(=O)Nc1ccc(C#CC3=CCCCC3)cc12`, for which the composite z-score in experiment [1] was 0.17; in experiment [3], -0.0933; in [4], -0.0703; in experiment [5], 0.338; in experiment [6], 0.999; in experiment [7], 0.272. Besides, the composite z-score in [8] was 1.31; in [9], 0.105; in experiment [10], 0.994. In [2], the composite Z-score was 0.0758 (inactive).
As to `COc1ccc([Si](C)(C)[C@H]2[C@H](CC(=O)N3Cc4ccccc4C[C@H]3CO)O[C@@]3(C(=O)N(Cc4ccc(N5CCC5=O)cc4)c4ccccc43)[C@@H]2C)cc1`, the composite z-score in experiment [1] was 0.402; in experiment [3], -0.0014; in experiment [4] it was 0.581; in [5], 0.516; in [6], 1.51; in experiment [7] it was 1.19. Also, the composite z-score was 1.29 in experiment [8], 1.4 in experiment [9] and 1.13 in experiment [10]. For the same compound, in experiment [2], the composite Z-score is -0.39 (inactive).
With `C=CCOC(=O)[C@H]1[C@@H]2C(=O)O[C@@H](c3ccccc3)[C@@H](c3ccccc3)N2[C@@H](c2ccc(OCCOC(=O)[C@H]3C[C@H]4C(=O)N[C@@H](CC(C)C)C(=O)N4[C@H]3c3ccc(O)cc3)cc2)[C@]12C(=O)Nc1ccc(I)cc12`, the composite z-score was -0.262 in experiment [1]; 0.17 in [3]; -0.117 in [4]; 0.597 in experiment [5]; 1.77 in experiment [6]; 0.818 in experiment [7]. Besides, the figures for the composite z-score in experiment [8], in experiment [9] and in experiment [10] were 1.28, 1.37 and 1.16, respectively. Further, the composite Z-score in experiment [2] was 0.672 (inactive).
As for `CCCC=C(CCC)[C@@H](NS(=O)(=O)c1cccs1)c1ccc(C(=O)OC)cc1`, the composite z-score was determined as 1.06 in experiment [1]; 0.17 in experiment [3]; 0.0592 in [4]; 0.748 in experiment [5]; 2.94 in [6]; 0.157 in experiment [7]. Further, the composite z-score was 1.32 in experiment [8], -1.19 in experiment [9] and 1.17 in experiment [10]. In [2], the composite Z-score is -0.227 (inactive).
For the compound `COCCCNC(=O)[C@@]1(Cc2ccccc2N=[N+]=[N-])N=C(c2ccc(OCCCO)cc2)O[C@H]1c1ccccc1N=[N+]=[N-]`, the composite z-score in [1] came to 0.964; in experiment [3], 0.386; in [4], 0.149; in experiment [5], 0.58; in experiment [6] it was 2.76; in [7], 0.889. The composite z-score is 1.29 in [8], -0.0927 in experiment [9] and 1.1 in [10]. Also, the composite Z-score in experiment [2] is 0.328 (inactive).
With `CC(C)(C)OC(=O)CC[C@]1(C(=O)NCC(O)CO)COC(c2ccc(OCCCO)cc2)=N1` (stereo not given in full), the composite z-score in experiment [1] is 0.693; in experiment [3], 0.0425; in [4], -0.106; in [5] it was 0.828; in experiment [6], 2.68; in [7], -0.45. For the same compound, the composite z-score was 0.949 in experiment [8], -1.53 in [9] and 0.504 in [10]. Moreover, in [2], the composite Z-score is 0.0333 (inactive).
Consider `CC(C)C(=C=CC[C@@H](O)c1ccccc1OCCO)CCO`, for which the composite z-score in experiment [1] is 0.0824; in experiment [3], -0.0311; in [4], -0.115; in [5], 0.374; in experiment [6], -0.501; in experiment [7], -0.412. For the same compound, the composite z-score in [8] came to 0.615; in [9] it was 0.0551; in experiment [10], 0.542. In addition, the composite Z-score in experiment [2] was -0.519 (inactive).
With `O=C1O[C@@H](c2ccccc2)[C@@H](c2ccccc2)N2[C@@H](c3ccc(OCCO)cc3)[C@]3(C(=O)Nc4ccccc43)[C@@H](C(=O)NC[C@H](O)c3ccccc3)[C@H]12`, the composite z-score in [1] was 0.393; in [3], 0.0519; in [4], -0.0649; in experiment [5], 0.549; in experiment [6] it was 1.67; in experiment [7], 0.759. The composite z-score was found to be 0.989 in experiment [8], 0.895 in experiment [9] and 0.999 in [10]. Besides, in [2], the composite Z-score was 0.312 (inactive).
With `COCCOC(=O)N1C(=O)[C@@]2(c3cc(C#Cc4ccc(OC)cc4)ccc31)[C@H](C(=O)N1CCCCCCC1)[C@H]1C(=O)O[C@H](c3ccccc3)[C@H](c3ccccc3)N1[C@@H]2c1ccc(OCCO)cc1`, the composite z-score in [1] is -1.25; in experiment [3], 0.872; in experiment [4], 0.711; in [5] it was 0.712; in experiment [6], 1.49; in experiment [7], 0.913. Moreover, the results for the composite z-score in [8], in experiment [9] and in [10] were 1.3, 1.48 and 0.987, respectively. For the same compound, in [2], the composite Z-score was 3.51 (inactive).
On to `COC(=O)[C@@]1(Cc2ccc(F)cc2)[C@H]2c3cc(C(=O)N4CCCC4)n(Cc4ccc(C)o4)c3C[C@H]2CN1C(=O)c1ccccc1`, for which the composite z-score was found to be 0.469 in [1]; 0.28 in experiment [3]; 0.354 in [4]; 0.546 in [5]; 1.95 in experiment [6]; 0.137 in experiment [7]. For the same compound, the composite z-score was -0.459 in experiment [8], -0.549 in experiment [9] and 0.851 in experiment [10]. Further, in experiment [2], the composite Z-score is 0.157 (inactive).
For `CCCCC(=C=CC[C@@H](O)c1ccccc1OCCO)CCO`, the composite z-score in experiment [1] was 0.694; in [3] it was -0.0321; in experiment [4], -0.0928; in experiment [5], 0.726; in experiment [6], 1.1; in experiment [7] it was 0.257. For the same compound, the values for the composite z-score in experiment [8], in [9] and in experiment [10] were 0.0301, -0.638 and -0.382, respectively. In addition, in [2], the composite Z-score was 0.35 (inactive).

These data come from PubChem BioAssay.
